Screening results: PubChem, National Center for Advancing Translational Sciences (NCATS)
Many of the other results were omitted from the sample, so hits are more common in it than they were.
TbPYK inhibitor = T. brucei pyruvate kinase inhibition; actives 0.12% (n = 410,000); TbPYK enzyme, Kinase-Glo Plus ATP luminescence, 45 min; Potency, µM (highest dose often 76.8 µM), without a hit: at the top dose activity, negative = inhibition, most hits filed as inhibitors; further: potency means the concentration at half of the fitted maximal effect; on the % scale 0 is the no-effect control and ±100 the full control effect; nearly all actives have a fitted effect of over 50% in size
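Glycolytic pyruvate kinase of T. brucei was incubated with substrate, test compound and 130 uM ADP for 45 minutes at room temperature. Luminescent Kinase-Glo Plus signal was measured after 10 minutes.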
Sm TGR inh = S. mansoni TGR enzyme inhibition; Q962Y6; purified TGR, DTNB reduction, TNB absorbance 405 nm; Potency, µM (doses to about 114 µM), for the others: at the top dose activity change, negative = inhibition, most hits filed as inhibitors; actives 3% (n = 360,000); AID 485364; further: potency means the concentration at half of the fitted maximal effect; on the % scale 0 is the no-effect control and ±100 the full control effect; nearly all actives have a fitted effect of over 60% in size
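Kinetic colorimetric format: TGR-catalysed, NADPH-driven DTNB reduction monitored via TNB absorbance. Enzyme dispensed at 20 nM; compound exposure 15 min at room temperature before reaction start.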
LmPK inh = blocks Leishmania mexicana pyruvate kinase activity; AID 1721; Q27686; Potency, µM (titrated, usually from 57.5 µM), without a hit: at the top dose activity change, negative = inhibition, hits mostly inhibitors; actives 0.37% (n = 290,000); purified LmPK, Kinase-Glo ATP luminescence, 1 h; further: potency means the concentration at half of the fitted maximal effect; on the % scale 0 is the no-effect control and ±100 the full control effect
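Screened at intermediate enzyme activity to detect both inhibitors and activators: LmPK at 0.1 nM, with a 0.5 nM enzyme column as activation reference. PEP 0.5 mM, ADP 0.1 mM; ATP detected by luminescence after 1 h.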
Giardia FBPA inh = blocks Giardia fructose-bisphosphate aldolase activity. actives 0.71% (n = 290,000). Potency, µM (top dose mostly 59.6 µM), for inactives: at the highest dose activity, negative = inhibition, hits mostly inhibitors. purified Giardia FBPA; further: potency means the concentration at half of the fitted maximal effect; on the % scale 0 is the no-effect control and ±100 the full control effect; nearly all actives have a fitted effect of over 55% in size
Target sequence (A8B2U2 whole entry, looked up): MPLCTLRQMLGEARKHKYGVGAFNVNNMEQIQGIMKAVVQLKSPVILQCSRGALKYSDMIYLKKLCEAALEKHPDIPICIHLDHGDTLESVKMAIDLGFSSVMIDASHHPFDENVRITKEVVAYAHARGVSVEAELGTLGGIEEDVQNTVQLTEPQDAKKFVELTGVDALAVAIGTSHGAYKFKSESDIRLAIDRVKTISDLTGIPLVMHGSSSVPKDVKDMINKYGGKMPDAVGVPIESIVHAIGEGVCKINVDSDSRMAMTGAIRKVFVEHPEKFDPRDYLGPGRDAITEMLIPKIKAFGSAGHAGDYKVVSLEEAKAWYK
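Giardia FBPA (40 nM reagent) was preincubated 10 min at RT with compound (up to 57.5 uM final), then substrate plus GAPDH/TPI/NAD/arsenate coupling system with diaphorase/resazurin was added; resorufin fluorescence (525/598 nm) was read after 20 min.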
Cycloheximide cs = counter-screen hit for Shiga toxin inhibitors, cycloheximide. cell reporter, cycloheximide protein synthesis inhibition counterscreen. actives 12% (n = 300,000). AID 2314. max response, %; in the data active means max response mostly above about 13%, no sharp cut-off; inactive means mostly below about 14%; further: read at 38.3 µM for the half of the compounds with a filed dose; 0% is about no effect
Shiga inhibitor = Shiga toxin inhibition; Vero cells, Shiga toxin protein synthesis inhibition reporter; inhibition, % at 38.7 µM; actives 9.2% (n = 290,000); AID 2315; in the data active means inhibition mostly above about 28%, no sharp cut-off; inactive means mostly below about 43%; further: 0% is about no effect
Active calls of the source: *; ? = inconclusive; / = not tested or not shown; [ ] = remark or other dose. Unless noted, the call rests on the fitted dose curve; in most records, active means well fitted curve in the direction sought with a large enough effect; inconclusive means small, poorly fitted or top-dose-only effect, or another doubt; inactive means no such curve, though single readings can be large; an effect the other way counts as inactive or inconclusive.

SMILES	TbPYK inhibitor	Sm TGR inh	LmPK inh	Giardia FBPA inh	Cycloheximide cs	Shiga inhibitor
COc1ccc(-c2ccc(SCC(=O)Nc3cccc(C(C)=O)c3)nn2)cc1OC	0%	0%	1%[11.5 µM]	0%	40*	97*
Cc1ccc(NC(=O)C2CCCN(c3nnc(C)c4c(C)n(-c5ccccc5)nc34)C2)c(Cl)c1 (stereo not drawn)	0%	0%	/	/	/	/
NC(=O)C1CCN(C(=O)CCSc2ccc(Cl)cc2)CC1	45%	/	0%	1%	25	27
CCOC(=O)c1c(S(=O)(=O)N2CCC(C(=O)Nc3ccc(C)cn3)CC2)c(C)n(C)c1C	-11%	4%	/	/	/	/
COc1ccc(-c2ccc(CO)o2)cc1N	-2%	-27%	11%	-8%	31*	55*
CCC(C(=O)OC)n1cnc2c(nnn2-c2ccc(F)cc2)c1=O (stereo not drawn)	-8%	10%	-4%	5%	9.1*	17
C/C(=N\OCc1cccc(C(=O)O)c1)c1ccc(Cl)cc1	-5%	0%	-18%	26%	78*	125*
COc1cccc(Cn2c(=O)n(Cc3ccco3)c(=O)c3oc4ccccc4c32)c1	-9%	-10%	/	/	/	/
CSc1nc2ccc3nc(NC(=O)c4ccc(Cl)s4)sc3c2s1	3%	-6%	-6%	3%	-2	13
COc1ccc(CNC(=O)Cn2c(=O)cc(-c3ccccc3)c3c(C)nn(C)c32)cc1	-5%	-6%	/	/	/	/
C=CCOc1ccc(/C(O)=C2/C(=O)C(=O)N(CCCn3ccnc3)C2c2cccs2)cc1 (stereo not drawn)	4%	-33%	7%	25%	49*	137*
CC[C@H](C)[C@@H](C(=O)NCCCCCCCCCCC(=O)N1CCNCC1)n1cc(CCCCCN)nn1	-5%	0%	/	/	/	/
Cc1ccc2c(C)c(C(=O)N3CCN(c4cnccn4)CC3)oc2c1C	-10%	-28%	-3%	1%	10	66
Clc1ccccc1Nc1nc(NCC2CC2)nc2ccsc12	-3%	/	/	/	/	/
CCCc1nnc(NC(=O)CSc2nc3ccccc3[nH]2)s1	1%	1%	1%	1%	19*	44*
COc1ccc(-c2cn3cccnc3n2)cc1Br	-16%	12%	-16%	-3%	15*	99*
O=C(N/N=C/c1ccc(Cl)cc1)c1sccc1OCc1ccc(F)cc1	0%	7%	8%	2%	27*	-2
COc1ccccc1-c1noc(CCCC(=O)Nc2cc(C)ccc2C)n1	3%	10%	/	/	/	/
O=C(COC(=O)c1ccccc1NC(=O)c1ccco1)NC1CC1	1%	-19%	2%	0%	6	-3
Cc1ccc(C(=O)N/N=C\c2ccccc2[N+](=O)[O-])cn1	-7%	-2%	-2%	-2%	23*	53
O=C(Nc1ccccc1F)c1cc2nc(C(F)F)cc(C(F)F)n2n1	1%	-22%	-2%	-2%	22*	52*
COc1cccc(CNC(=O)CCn2c(=O)c3cccn3c3ccc(F)cc32)c1OC	1%	-16%	/	/	/	/
Cc1nc(N2CCN(C(=O)c3ccco3)CC2)c2c3c(sc2n1)CCCC3	1%	45µM*	2%	-2%	-1	-3
CCOC(=O)OCC1OC(c2ccccc2)C=CC1OC(=O)OCC (stereo not drawn)	/	/	/	0%[12.9 µM]	/	/
Cc1ccc(N2CC(O)Cn3c2nc2c3c(=O)n(C)c(=O)n2C)cc1 (stereo not drawn)	1%	80%	-2%	-3%	1	24
SMILES	TbPYK inhibitor	Sm TGR inh	LmPK inh	Giardia FBPA inh	Cycloheximide cs	Shiga inhibitor
CC(C)(C)c1cc(N2CCOCC2)n2ncc(-c3ccccc3)c2n1	13%	-3%	-2%	6%	8	12
CCc1nnc(NC(=O)C(C)C)s1	0%	0%	12%	1%	-4	-9
COc1cc(C2Nc3ccccc3C(=O)N2c2ccc3c(c2)OCCO3)ccc1OCC(C)C (stereo not drawn)	-5%	0%	-12%	-12%	31*	61*
Cc1ccc(-n2nc(C(=O)N3CCCCC3)c(=O)n(C)c2=O)cc1	4%	10%	/	/	/	/
OC1CCCCC1Sc1nc2ccccc2s1 (stereo not drawn)	-4%	0%	-3%	4%	42*	104*
Cc1nc2ccccn2c1-c1csc(NCc2ccco2)n1	3%	-9%	2%	?	15*	17
O=C(/C=C/c1ccco1)Nc1cccnc1	-12%	/	?	-18%	21*	47
Cc1nc(N)ncc1-c1ccc2c(c1)OCO2	-2%	1%	-3%	8%	13	23
COc1cc(OC)cc(C(=O)NCCOc2ccccc2)c1	-1%	-23%	-3%	5%	31*	77*
CCC(NC(=O)c1ccccc1NC(=O)c1ccco1)C(=O)NC1CCCCC1 (stereo not drawn)	-5%	1%	6%	3%	22*	-17
COc1ccc(/C=C/C(=O)Nc2ccc(OC)cc2[N+](=O)[O-])cc1	-3%	1%	4%	2%	-1	-2
COc1cc(/C=N/Nc2nc3ccccc3s2)cc([N+](=O)[O-])c1O	-7%	-4%	-7%	-14%	19*	56*
C1=C(CCNc2ncnc3nc[nH]c23)CCCC1	-1%	-13%	-10%	-9%	37*	38*
CCCOc1ccc(C2CC(=O)Nc3cc(OC)c(OC)cc32)cc1 (stereo not drawn)	-1%	-20%	-1%	1%	-4	-14
COc1cc(OC)c(NC(=O)C(CC(C)C)N2Cc3ccccc3C2=O)cc1Cl (stereo not drawn)	-3%	-1%	/	/	/	/
CN(C)S(=O)(=O)c1cccc(NC(=O)C2Cc3ccccc3CN2C(=O)c2ccco2)c1 (stereo not drawn)	-23%	18µM*	5%	-7%	21*	69*
Cc1ccc(O)c(NC(=O)c2ccc3c(c2)C(=O)N(CC(C)C)C3=O)c1	4%	2%	-2%	13%	33*	/
COc1ccc(/C=C/C(=O)NC(C)(C)C)cc1S(=O)(=O)N1CCOCC1	5%	-7%	2%	8%	0	-10
O=C(Nc1ccccc1)ON=C1CCCC1	0%	-4%	-27%	1%	23*	39
COc1cc(C2Nc3ccc4ncccc4c3C3=C2C(=O)CCC3)ccc1O (stereo not drawn)	-6%	?	-2%	-16%	21*	20
CCSc1nnc(NC(=O)C2Cc3ccccc3CN2S(=O)(=O)CC)s1 (stereo not drawn)	1%	3%	3%	10%	30*	30
COc1ccc(/C=C(\C#N)C(=O)Nc2cccc(C)n2)cc1	1%	-14%	-5%	1%	25*	36*
CC(=O)N1CCN(C2=Nc3cccc4cccc2c34)CC1	13%	11%[11.4 µM]	4%	4µM*	8	12
Cc1ccc(/C=C/C(=O)NCc2ccc(S(N)(=O)=O)cc2)o1	10µM*	/	-2%	-20%	-4	-5
